Measurements: ChEMBL document CHEMBL3988442, “University of Dundee, Small-Polar-MMV Screening Library” (2021)
Out of some 48,000 compounds screened, about 13,000 (27%) showed an effect of 50% or more. The list shows a part of the results.

Tested on: Wolbachia pipientis
Assay: Anti-Wolbachia Cell-Based Screen
Type: functional
Set-up: scale not given: in the data most compounds retested in dose-response had high values
Settings: 5 µM

SMILES	Percent Effect [%]
O[C@H]1[C@H](NCCc2cnccn2)c2ccccc2C12CCNCC2	1.46
COCc1nnc(C(=O)N2CCCC(O)C2)o1 (stereo unspecified)	102.5
CC(=O)N[C@@H]1CN(C(=O)CC2CCOCC2)C[C@H]1O	144.5
COC(=O)c1ccc(S(=O)(=O)NCC(C)(O)c2cccs2)cc1 (stereo unspecified)	-7.069
CC(C)Nc1cc(-c2c[nH]nc2C2CCN(C(=O)C3CC3)C2)ccn1 (stereo unspecified)	259.2
O=C(c1cccc(S(=O)(=O)NC[C@@H]2C[C@H](F)CN2)c1)N1CCCCC1	0.137
CN1CC2(CCN(C(=O)c3ccc4c(=O)n(C)cnc4c3)CC2)CC1=O	-1.826
O=C(NCC1(O)CCSC1)c1cccc(-n2cccn2)c1 (stereo unspecified)	105.6
CNc1cc2c(nn1)CCN(C(=O)c1ccc3c(c1)CCC3)C2	114.4
Cc1ccc(CN(C)Cc2ncc(C(C)(C)C)o2)o1	106.2
CC(=O)N(Cc1ncc(C)o1)C1CCN(CCc2cccs2)C1 (stereo unspecified)	95.79
O=C(Nc1ccc(-c2csnn2)cc1)N1CCCC1	-14.17
NS(=O)(=O)c1ccc(F)c(C(=O)NCCSc2ccccn2)c1	2.11
Cc1ccc(C(=O)N2CCc3ncc(Cn4cccn4)n3CC2)o1	95.36
Cc1cccc2c(=O)c(C(=O)N3CCCC4(CN(C)C(=O)O4)C3)c[nH]c12 (stereo unspecified)	3.697
Cn1nnnc1SCCC(=O)NCC(C)(C)c1ccccc1F	-11.64
N#Cc1ccc(CNC(=O)NC2CCN(c3ncccn3)CC2)cc1	5.422
Cn1c(C(=O)N2CCOCC2)nc2c1CCN(c1ncccn1)C2	-2.522
COc1ccc(CN2CCSCC2)c(OC)c1	-5.529
Cc1cnc(N2CCCC3(CCN(Cc4csc(C)n4)C3=O)C2)nc1.O=C(O)C(F)(F)F.O=C(O)C(F)(F)F (stereo unspecified)	-16.03
CC(C)N(C)C(=O)CN1CCCC(c2ccc(C(=O)O)cc2)C1 (stereo unspecified)	0.2821
CC(=O)N1CCOC2(CCN(C(=O)C3CC3)CC2)C1	104.2
COCCN(CC1CCCO1)C(=O)CCNC(=O)c1ccccc1F (stereo unspecified)	6.163
CC(C)(N)C(=O)N1CCC(c2nccnc2Oc2ccccc2F)CC1	77.45
Cc1ccc(F)cc1C(=O)N1C[C@@H](CN2CCOCC2)[C@@H](CO)C1	-1.252
OCc1ccc(N2CCN(c3ncccn3)CC2)c(F)c1	10.85

SMILES	Percent Effect [%]
CNS(=O)(=O)CCn1cc(-c2cc3c(cc2OC)CCC3)nn1	-24.83
COc1ccc2c(c1)OCC(Cc1ccc(C)nc1N)C2 (stereo unspecified)	95.38
Cc1ccc(C(=O)N2CCC(c3nccn3C(C)C)CC2)c(=O)[nH]1	4.246
Cc1[nH]c2c(F)cccc2c1CC(=O)N1CCCC(N)CC1 (stereo unspecified)	-2.417
C[C@H]1C[C@H]2CN(C(=O)c3cccc4c3OCCO4)CC[C@H]2O1	2.231
CN(C)C(=O)N1CCc2c(CNc3ncccn3)cncc2C1	-13.49
N#Cc1ccc(C(=O)N2CC(c3nc(-c4ncccn4)no3)C2)cc1	10.08
CN(Cc1nnc(C2CC2)n1C)C1CCN(Cc2ccccc2)C1 (stereo unspecified)	-8.297
CCc1ccc(-c2ncc3c(n2)N(C)CCN(CCN(C)C)C3=O)cc1	95.82
Cc1ccccc1CN1CC[C@@]2(O)CCN(C(=O)C3CCC3)C[C@H]2C1	-8.444
CC(C)COC(=O)N1CC(=O)N(CCCc2ccccc2)CC(O)C1 (stereo unspecified)	111
CC(C)c1cc(CNC(=O)NCc2cccc(N3CC=CC3)c2)on1	1.94
COCCCC(=O)N1CC(=O)Nc2cc(Br)ccc21	-0.04468
CS(=O)(=O)CCCSCc1cc(F)cc(Br)c1	-17.62
COc1ccc(OCc2nc(C(=O)N3CCC(NC(C)=O)C3)co2)cc1 (stereo unspecified)	5.881
O=C(Cn1ccnc1)N1C[C@@H]2CC[C@H](Oc3ccccc3F)[C@@H]2C1	91.22
CCS(=O)(=O)CC(=O)Nc1ccccc1N1CCc2ccccc21	-1.356
Cc1ccc(N2CCC(c3nccn3Cc3cscn3)CC2)nn1	-11.8
CCOCc1ncn2c1CN(S(=O)(=O)c1ccc(F)cc1)CC2	3.769
Cc1nc(C)n(CC2CCCN2Cc2cn3ccsc3n2)n1 (stereo unspecified)	1.786
O=c1oc(-c2ccc(F)cc2)nn1CCc1ccccn1	-9.185
CC(=O)NCC(=O)N1Cc2ccnn2CC(COCCN(C)C)C1 (stereo unspecified)	-1.622
O=c1[nH]c2c(c(=O)n1C1CCCCC1)CCC2Nc1ccccc1 (stereo unspecified)	-8.343
CC(=O)Nc1ccc(CN2CCc3[nH]cnc3C2c2nccn2C)cc1 (stereo unspecified)	16.2
Cc1ccc2c(c1)C(NCc1nnc3n1CCCCC3)CCCO2 (stereo unspecified)	-29.11
Cc1nn(C)c(C)c1CC(=O)N1CCCC(n2ccnc2C)C1 (stereo unspecified)	103.8

SMILES	Percent Effect [%]
CC(C)CC(C(=O)N(C)Cc1ncnn1C)N1CCCCC1=O (stereo unspecified)	7.289
CN(C)C[C@]12COC[C@H]1CN(Cc1ccc3c(c1)OCO3)C2.O=C(O)C(F)(F)F.O=C(O)C(F)(F)F	103.2
CCn1c(CN2CCCN(C(=O)OC)CC2)nc2c(F)cccc21	-3.965
Cc1noc(C(C)C)c1C(=O)NCc1cccc(N(C)C)c1	-0.3759
CN(C)c1ccc(C(=O)N(Cc2ccncc2)CC2CCCO2)nn1 (stereo unspecified)	-20.14
CC(O)C1CCN(Cc2cnc3c(-c4ccccc4)cnn3c2)CC1 (stereo unspecified)	2.9
COCCC1(CO)CCCN(Cc2ccc(C#N)cc2)C1 (stereo unspecified)	0.3825
COc1ccc(-n2ccc(C(=O)N(C)C(C)C3(C)CC3)n2)cc1 (stereo unspecified)	114.7
CO[C@H]1CC[C@H]2[C@H]1OCCN2C(=O)C1=CCCC1	2.583
COCCNC(=O)CN(C)C(C)c1nc(C)no1 (stereo unspecified)	119.8
CCn1ccnc1C1CCCN(C(=O)c2sc(C)nc2C)C1 (stereo unspecified)	-9.404
CC(C)COCC1CN(Cc2cnn(C)c2)Cc2ncn(C)c21 (stereo unspecified)	123.1
CC(C)(C)n1nnnc1CN(Cc1ccccc1)Cc1ccccc1Cl	144.9
CCCn1nc(C)c(CN2CC3(CCOC3)CCC2=O)c1C (stereo unspecified)	-15.65
CCN1CCC2(CCN(Cc3nccs3)CC2)C1=O.O=C(O)C(F)(F)F	-3.246
CS(=O)(=O)N1CCOCC2(CN(Cc3ccco3)CCO2)C1.O=C(O)C(F)(F)F (stereo unspecified)	-8.773
O=C(c1ccncc1)N1CCCC1c1nc(O)cc(-c2ccccn2)n1 (stereo unspecified)	134.3
O=C(CCC(=O)N1CCC(Oc2ncccc2Br)CC1)c1ccccc1	-8.42
CC1(c2ccccc2)CCC(=O)N(CCN2CCOC2=O)C1 (stereo unspecified)	-0.3831
O=C(O)C(F)(F)F.O=C1CCCN1Cc1nnc2n1CCCN(Cc1ccco1)C2	117.6
CC(=O)Nc1nc(C(=O)N2CCCC2c2noc(C)n2)cs1 (stereo unspecified)	1.192
COC(=O)c1cccc(C(=O)N(C)Cc2cccc(O)c2)c1	112.7
CCn1cncc1CNc1ccc(-c2nc(CC(C)C)no2)cn1	7.108
CC(C)C(=O)NS(=O)(=O)CCc1ccccc1	-1.365
CCN(C)C(=O)CCC(=O)c1cccs1	14.3
CCCN1CCCC2(CCN(C(=O)CCCn3cncn3)C2)C1=O (stereo unspecified)	-10.51

SMILES	Percent Effect [%]
CSc1ccccc1C(=O)NCCC(O)c1ccco1 (stereo unspecified)	-13
COc1ccccc1OCCNC(=O)N1CCC(n2cncn2)CC1	92.74
CCN1CCC(NC(=O)CN2CCc3c(ncn3C3CC3)C2)CC1	104
Cc1c(Cl)cccc1S(=O)(=O)NCc1cnc(N(C)C)n1C	-2.35
COc1ccc2c(ccn2CC(=O)N2CCCC2Cn2cccn2)c1 (stereo unspecified)	2.808
CNS(=O)(=O)c1ccc(C(=O)NCCc2ccccn2)cc1	-0.4969
COC(=O)N1CCN(Cc2ccccc2C(C)(C)C#N)CC1	-9.14
CC(=O)N(c1ccc(C)cc1)c1nc(CN2CCCCC2C)cs1 (stereo unspecified)	5.84
Cn1ccnc1CNC[C@H]1Cn2cc(-c3ccccc3)nc2CO1	-17.11
CC1CCCCN1S(=O)(=O)NCCN/C(O)=C1/N=CC=CC1=O (stereo unspecified)	-4.587
Cn1cccc1C(=O)N1CCN(CC2CC2)c2ncccc2C1	-25.73
Cc1ccnc(N2Cc3cnn(Cc4ccc(F)cc4)c3C2)n1	-9.844
Cc1ccc2nc(CN3CCCCC3CCN3CCOCC3)cn2c1 (stereo unspecified)	98.48
Cc1cn2c(n1)CCC(NC(=O)CCn1ccnn1)C2 (stereo unspecified)	-2.127
Cc1c(-c2cnn(C)c2)nc(N)c(C#N)c1-c1ccc(CO)o1	0.3251
CCCN(C(=O)c1cc2c([nH]c1=O)CCCC2=O)C1CCCCC1	-3.902
CC(=O)NC1CCCN(C(=O)Nc2nnc(C(C)C)s2)C1 (stereo unspecified)	-25.39
O=C(O)C(F)(F)F.O=C(O)C(F)(F)F.c1cnn(CCCO[C@@H]2CC[C@H]3[C@H]2OCCN3CC2CC2)c1	100.5
COc1cc(N2CC[C@@H]3O[C@@H](c4ccncn4)C[C@H]3C2)ncn1	-28.63
COc1ccc2c(c1)C1(CCN(Cc3cccnc3)CC1)N(C)CC2.O=C(O)C(F)(F)F.O=C(O)C(F)(F)F.O=C(O)C(F)(F)F	47.52
Cc1noc(CN2Cc3ccccc3CC2c2nnc(C)o2)n1 (stereo unspecified)	1.632
N#Cc1c(F)cccc1N1CCN(S(=O)(=O)c2cccs2)CC1	-7.537
COc1cccc(N2CC3(CCN(c4cnccn4)C3)CC2=O)c1 (stereo unspecified)	-7.581
